“And” between values parts separate entries of the source, which are not always exact repeats. Equal values may be shown once. Compounds without any hit were thinned out: in the full panel of roughly 83,000, 20% have a hit.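 Single-dose data. Exposure time 48 hours. Values below 10 considered active.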 Values without a mark were called inactive. The source made the active and inactive calls. Where a SMILES comes first, the peptide text is derived from it.

For one experiment, the system named is HCC-2998 colon. The experiment in a line: NCI-60 one-dose screen, 48 h (100 = growth as untreated, 0 = no growth, -100 = all killed). Particulars: 10 µM unless noted.
Turning to `NC(Cc1c[nH]c2ccccc12)C(=O)O` (stereo not drawn), the growth was 103% and 101%.
Consider `CC(=O)Nc1ccc(S(N)(=O)=O)cc1`, for which the growth is 108%.
In the case of `CC1CCC(C(C)C)C(NNC(N)=O)C1` (stereo not drawn), the growth was 91.8%.
As to `Cc1cc(-c2ccc(N=Nc3ccc4c(S(=O)(=O)O)cc(S(=O)(=O)O)c(N)c4c3O)c(C)c2)ccc1N=Nc1ccc2c(S(=O)(=O)O)cc(S(=O)(=O)O)c(N)c2c1O`, the growth is 117%.
Regarding `CCCCCCCCCCCCCCCc1ccc(N)c(OC2OC(CO)C(O)C(O)C2O)c1` (stereo not drawn), the growth is 9.53% (active).
Same read-out and setting: to `CCOC(=O)c1c(C)cc(=O)oc1C` belongs 103%; to `Cc1cc2ccccc2cn1`, 112% and 118%; to `O=C(CO)C(O)C(O)C(O)C(O)CO` (stereo not drawn), 109% and 119%.
For `COc1ccc(C(=O)CC(c2ccccc2)C(C#N)c2ccccc2)cc1` (stereo not drawn), the growth is 99.1%.
Still for that read-out and setting: to `Fc1ccc([I+]c2ccc(F)cc2)cc1` belongs 71.7%.
For the molecule `CN(C)c1ccc(/C=C\C(=O)c2ccccc2)cc1`, the growth was 97.1% and 88.3% and 100%.
As to `O=[N+]([O-])c1cccc(SSc2cccc([N+](=O)[O-])c2)c1`, the growth was 108%.
With `O=C(O)/C=C\C(=O)Nc1cccc2ccccc12`, the growth was 118% and 96.8%.
Same read-out and setting: the figure for `CCc1cc(C)cc(O)c1` is 104%; for `Brc1ccc(SSc2ccc(Br)cc2)cc1` it is 93.5%.
`ClCCOCCOc1ccc(C2CCCCC2)cc1`: the growth was 106%.
In the case of `CN(C)CC1CCCCCC(CN(C)C)C1=O` (stereo not drawn), the growth is 117%.
`NN1CCOC(c2ccccc2)C1` (stereo not drawn): the growth was 107%.
As to `NC(Cc1ccccc1)C(=O)NC(Cc1ccccc1)C(=O)O` (stereo not drawn) (H-Phe-Phe-OH; configuration not given here), the growth was 112%.
For the molecule `c1ccc(CNCCNCc2ccccc2)cc1`, the growth was 116%.
Take `CC1=C/C(O)CC(=O)Cc2nc(co2)C(=O)N2CCC=C2C(=O)OC(C(C)C)C(C)/C=C\C(=O)NC/C=C\1` (stereo not drawn): the growth is 118%.
For the molecule `O=C1CSC2=NCCN12`, the growth is 96.9% and 107%.
Take `Nc1ncnc2c1ncn2C1OC(COP(=O)(O)O)C(O)C1O` (stereo not drawn): the growth was 104%.
With `NC1CCC(C(=O)O)CC1` (stereo not drawn), the growth was 111% and 100%.
As for `CC[C@H](CC[C@@H](C)[C@H]1CC[C@H]2[C@@H]3CC=C4C[C@@H](O)CC[C@]4(C)[C@H]3CC[C@]12C)C(C)C`, the growth was 108%.
For `c1ccc2c(c1)OC1OC2Oc2ccccc21`, the growth was 105%.
As to `CCCCOc1ccc(Nc2cc(Cl)ccc2C(=O)O)cn1`, the growth is 95.4%.
Turning to `CC(C)(O)C(=O)O`, the growth was 119%.
Take `c1ccc(-c2nc3ccccc3s2)cc1`: the growth was 97.2%.
The same measure, in the same setting: the figure for `CC(=O)OCC1OC(OC(C)=O)C(OC(C)=O)C(OC(C)=O)C1OC(C)=O` (stereo not drawn) is 111% and 101%.
With `CCN(CCNS(C)(=O)=O)c1ccc(N)c(C)c1`, the growth was 103% and 102%.
For `NC(=O)NCCCC(N)C(=O)O` (stereo not drawn), the growth is 110%.
As to `CC(C)C(C)(C)c1ccc(O)cc1`, the growth was 114%.
`Cl`: the growth was 108%.
In the case of `N#CC(C#N)N=Nc1cc(Cl)ccc1Cl`, the growth was 104%.

Another experiment deals with KM12 colon. The description is as above. Particulars: 10 µM unless noted.
Regarding `NC(Cc1c[nH]c2ccccc12)C(=O)O` (stereo not drawn), the growth is 108% and 109%.
In the case of `CC(=O)Nc1ccc(S(N)(=O)=O)cc1`, the growth was 109% and 108%.
For the molecule `COc1ccc(Nc2ccc3ccccc3c2)cc1`, the growth is 46.7%.
On the same count and under the same terms, the figure for `CC1CCC(C(C)C)C(NNC(N)=O)C1` (stereo not drawn) is 94%; for `Cc1cc(-c2ccc(N=Nc3ccc4c(S(=O)(=O)O)cc(S(=O)(=O)O)c(N)c4c3O)c(C)c2)ccc1N=Nc1ccc2c(S(=O)(=O)O)cc(S(=O)(=O)O)c(N)c2c1O` it is 94.7%; for `CCCCCCCCCCCCCCCc1ccc(N)c(OC2OC(CO)C(O)C(O)C2O)c1` (stereo not drawn) it is 100%.
The same measure, in the same setting: to `CCOC(=O)c1c(C)cc(=O)oc1C` belongs 110%; to `Cc1cc2ccccc2cn1`, 106% and 108%; to `O=C(CO)C(O)C(O)C(O)C(O)CO` (stereo not drawn), 106% and 105%.
For `COc1ccc(C(=O)CC(c2ccccc2)C(C#N)c2ccccc2)cc1` (stereo not drawn), the growth was 79.9%.
Still for that read-out and setting: the figure for `Fc1ccc([I+]c2ccc(F)cc2)cc1` is 54.5%.
Still for that read-out and setting: to `CN(C)c1ccc(/C=C\C(=O)c2ccccc2)cc1` belongs 51.5% and 50.1% and 57.5%.
Regarding `O=[N+]([O-])c1cccc(SSc2cccc([N+](=O)[O-])c2)c1`, the growth is 107%.
Regarding `O=C(O)/C=C\C(=O)Nc1cccc2ccccc12`, the growth was 89.8% and 106%.
Consider `CCc1cc(C)cc(O)c1`, for which the growth was 114%.
For `Brc1ccc(SSc2ccc(Br)cc2)cc1`, the growth is 57.4%.
In the case of `ClCCOCCOc1ccc(C2CCCCC2)cc1`, the growth is 110%.
On to `CN(C)CC1CCCCCC(CN(C)C)C1=O` (stereo not drawn), for which the growth was 102%.
Take `NN1CCOC(c2ccccc2)C1` (stereo not drawn): the growth is 101%.
With `NC(Cc1ccccc1)C(=O)NC(Cc1ccccc1)C(=O)O` (stereo not drawn) (H-Phe-Phe-OH; configuration not given here), the growth was 105% and 107%.
As for `c1ccc(CNCCNCc2ccccc2)cc1`, the growth was 120%.
Still for that read-out and setting: the figure for `CC1=C/C(O)CC(=O)Cc2nc(co2)C(=O)N2CCC=C2C(=O)OC(C(C)C)C(C)/C=C\C(=O)NC/C=C\1` (stereo not drawn) is 95.1%; for `O=C1CSC2=NCCN12` it is 89.8% and 123%; for `Cn1cnc([N+](=O)[O-])c1Sc1ncn[nH]1` it is 107%.
Take `Nc1ncnc2c1ncn2C1OC(COP(=O)(O)O)C(O)C1O` (stereo not drawn): the growth is 111%.
Turning to `NC1CCC(C(=O)O)CC1` (stereo not drawn), the growth is 107% and 108%.
Same read-out and setting: the figure for `CC[C@H](CC[C@@H](C)[C@H]1CC[C@H]2[C@@H]3CC=C4C[C@@H](O)CC[C@]4(C)[C@H]3CC[C@]12C)C(C)C` is 106% and 98.6%.
On to `c1ccc2c(c1)OC1OC2Oc2ccccc21`, for which the growth is 87.3%.
`CCCCOc1ccc(Nc2cc(Cl)ccc2C(=O)O)cn1`: the growth was 118% and 103%.
For the molecule `CC(C)(O)C(=O)O`, the growth is 107%.
The same measure, in the same setting: the figure for `c1ccc(-c2nc3ccccc3s2)cc1` is 95.4%; for `CC(=O)OCC1OC(OC(C)=O)C(OC(C)=O)C(OC(C)=O)C1OC(C)=O` (stereo not drawn) it is 109% and 100%; for `CCN(CCNS(C)(=O)=O)c1ccc(N)c(C)c1` it is 103%.
With `OC1COC(OCc2ccccc2)C(O)C1O` (stereo not drawn), the growth was 105%.
Turning to `NC(=O)NCCCC(N)C(=O)O` (stereo not drawn), the growth is 101%.
For `CC(C)C(C)(C)c1ccc(O)cc1`, the growth is 107%.
For the molecule `Cl`, the growth was 112%.
With `N#CC(C#N)N=Nc1cc(Cl)ccc1Cl`, the growth was 103%.
